ALOX12 inh – blocks human arachidonate 12S-lipoxygenase; P18054; purified 12hLO, xylenol orange hydroperoxide absorbance; Potency, µM (doses to about 108 µM), without a hit: top-dose activity change, negative = inhibition, usual class: inhibitors; 1.1% of 580,000 active; further: potency means the concentration at half of the fitted maximal effect; on the % scale 0 is the no-effect control and ±100 the full control effect
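Hydroperoxide product was detected by ferrous iron/xylenol orange as the 573 to 405 nm absorbance ratio. Arachidonic acid at 40 uM (final) was turned over for 30 min at room temperature by 150 nM human 12hLO, pH 7.0 Hepes buffer, after 15 min compound preincubation.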
Nrf2 block – Nrf2 pathway inhibition. 2.1% of 360,000 active. Potency, µM (highest dose often 46 µM), for inactives: top-dose activity change, negative = inhibition, hits mostly inhibitors. A549 ARE-Fluc reporter, luciferase luminescence, 18-24 h; further: potency means the concentration at half of the fitted maximal effect; on the % scale 0 is the no-effect control and ±100 the full control effect; nearly all actives have a fitted effect of over 60% in size
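Concentration-response testing used A549 ARE_Fluc cells at 5000 cells/well. Following an 18-24 h compound incubation, viability was read by fluorescence (Ex 405/Em 525) and luciferase output by luminescence.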
ERG-DNA inh – blocks human ERG Ets domain binding to DNA. fluorescence polarization, His-ERG Ets domain / labelled DNA. P11308. Potency, µM (highest dose often 76.9 µM), for the others: top-dose FP activity, negative = inhibition, most hits filed as inhibitors. 0.028% of 370,000 active; active means well fitted inhibition curve with a large enough effect in the polarisation, with a control signal flat; inconclusive means small, poorly fitted or top-dose-only effect, or effect the other way, or a change in a side signal; inactive means no such curve, though single readings can be large or run the other way; the % refers to the polarisation;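 further: polarization taken with two DNA probes labelled with fluorescein and Texas red; potency means the concentration at half of the fitted maximal effect; % of control where 0% means no effect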
Target sequence (P11308 whole entry, looked up, the tested form may be a part): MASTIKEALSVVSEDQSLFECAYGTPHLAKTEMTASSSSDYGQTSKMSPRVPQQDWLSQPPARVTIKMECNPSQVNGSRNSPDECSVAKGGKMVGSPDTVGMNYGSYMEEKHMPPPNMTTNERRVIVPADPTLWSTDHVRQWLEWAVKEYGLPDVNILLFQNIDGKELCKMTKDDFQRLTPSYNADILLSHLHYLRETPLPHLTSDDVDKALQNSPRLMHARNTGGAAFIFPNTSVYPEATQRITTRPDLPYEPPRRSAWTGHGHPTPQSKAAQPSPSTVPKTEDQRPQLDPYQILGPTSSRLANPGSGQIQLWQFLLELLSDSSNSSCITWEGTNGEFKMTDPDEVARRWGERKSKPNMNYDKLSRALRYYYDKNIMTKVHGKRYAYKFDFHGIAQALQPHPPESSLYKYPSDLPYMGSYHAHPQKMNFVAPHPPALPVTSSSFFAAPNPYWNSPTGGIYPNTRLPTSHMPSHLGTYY
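His-tagged ERG Ets domain (1 uM in the protein solution; 300mM KCl, 50mM Tris-HCl, 1mM EDTA, 1mM DTT, pH 7.5) received compound, then a probe mix of 5 nM fluorescein-DNA and 100nM Texas-615-DNA. Fluorescence polarization was read for both dyes.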
LDHA inh – LDHA (human) enzyme inhibition; AID 1347041; 0.15% of 480,000 active; P00338; purified LDHA, NADH/diaphorase-resazurin fluorescence; hits give low values; activity change, % (values are at about 110 or 230 µM); in the data active means activity change below about -30%; inconclusive means mostly about -25% to -30%;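 further: plate controls were DMSO wells for no effect and wells without enzyme for full effect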
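Remaining NADH was detected by diaphorase (0.133 mg/mL) converting 37 µM resazurin to fluorescent resorufin, read at 0 and 20 minutes. The preceding 5-minute room-temperature reaction used 2 nM LDHA, 0.2 mM sodium pyruvate and 0.06 mM NADH at pH 7.4.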
Nrf2 ARE act – activators of Nrf2 (ARE) signaling; Potency, µM (doses to about 46.1 µM), for inactives: at the top dose activation, hits mostly activators; 0.31% of 410,000 active; AID 624171; AREc32 ARE-luciferase reporter (MCF7-derived line), luminescence, 24 h; further: potency means the concentration at half of the fitted maximal effect; % of control where 0% means no effect; nearly all actives have a fitted effect of over 65% in size
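Nrf2 activation is followed as ARE-luciferase induction in the AREc32 line after one day of compound treatment; luminescence is read with Steady-Glo.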
A549 viability – counter-screen for Nrf2 inhibitors: cytotoxicity in A549 cells; A549 ARE-Fluc cells, CellTiter-Fluor viability, 18-24 h; Potency, µM (titrated, usually from 46 µM), without a hit: at the top dose activity change, negative = cytotoxicity, usual class: inhibitors; 0.16% of 390,000 active; further: potency means the concentration at half of the fitted maximal effect; on the % scale 0 is the no-effect control and ±100 the full control effect
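A549 ARE-Fluc cells in 5% FBS OPTI-MEM, 5000 cells/well, rested 2 h then exposed to compounds in concentration-response for 18-24 h at 37 °C. Viability by CellTiter-Fluor fluorescence (Ex 405/Em 525) after 30 min; luciferase luminescence (BugLite, 15 min, RT) read afterwards.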
Active calls of the source: *; ! = a repeat was not active; [ ] = another dose, or the depositor's remark. Shown are actives, neighbours in structure and some others; about 2.7% of the full set was active somewhere. Unless noted, the call rests on the fitted dose curve; in most records, active means well fitted curve in the direction sought with a large enough effect; inconclusive means small, poorly fitted or top-dose-only effect, or another doubt; inactive means no such curve, though single readings can be large; an effect the other way counts as inactive or inconclusive.

How did COc1ccc(C(=O)/C(C#N)=N/Nc2ccc([N+](=O)[O-])cc2)cc1 do in these assays?
ALOX12 inh: inconclusive; Nrf2 block: 2.6µM*; ERG-DNA inh: -8%; LDHA inh: -20; Nrf2 ARE act: -1%; A549 viability: inconclusive

How did COc1ccccc1C(=O)N1CCn2c(nn(-c3cccc(Cl)c3)c2=O)C1 do in these assays?
ALOX12 inh: 8%[6.33 µM]

What do the screens show for `CC(OC(=O)c1cc(-c2ccco2)nc2ccccc12)C(=O)NC(=O)NC1CCCCC1` (stereo not drawn)?
ALOX12 inh: 7.9µM*; LDHA inh: 4

What do the screens show for `O=c1cc2oc3cc(O)c(O)cc3c(-c3ccccc3O)c-2cc1O`?
Nrf2 block: inconclusive; ERG-DNA inh: 2%; LDHA inh: 4; Nrf2 ARE act: inconclusive; A549 viability: -18%

What do the screens show for `O=C1CCCC2=C1C1(CCCC1)N=C(Nc1nc3ccccc3n1Cc1ccccc1)N2`?
Nrf2 block: 16µM*; LDHA inh: 0; A549 viability: -6%

Results for Cc1ccc2c(Cl)cc(Cl)c(OCC(=O)N3CCOC(C)C3)c2n1 (stereo not drawn) ?
ALOX12 inh: inconclusive; LDHA inh: 9

Results for O=C(Nc1ccc(F)cc1F)c1nc2ccccc2nc1N1CCCCC1 ?
ALOX12 inh: 7%; LDHA inh: 4

How did Cc1ccc(S(=O)(=O)Nc2ccc3c(c2)CN(CCc2ccc(F)cc2)C(=O)C(C)O3)cc1F (stereo not drawn) do in these assays?
ALOX12 inh: 28µM*

What do the screens show for `CN(Cc1ccc(C(=O)NCC(F)(F)F)cc1)C(=O)c1ccccc1`?
ALOX12 inh: 12%; LDHA inh: 14

What do the screens show for `Cc1ccccc1CC(=O)Nc1cc(C(C)(C)C)on1`?
ALOX12 inh: 5µM*; Nrf2 block: -5%; ERG-DNA inh: 15%; LDHA inh: -3; Nrf2 ARE act: 0%; A549 viability: 0%

Results for C=C(C)C[C@@H]1Cc2c(Br)cccc2[C@@H](CC(=C)C)N1 ?
ALOX12 inh: inconclusive; LDHA inh: 4

How did CCCNc1c(NS(=O)(=O)c2ccccc2Cl)c(=O)oc2ccccc12 do in these assays?
ALOX12 inh: 2%; LDHA inh: 14

How did COc1ccccc1N1CCN(C(=O)C2CCN(S(=O)(=O)c3ccc4c(c3)CC(C)N4C(=O)C3CC3)CC2)CC1 (stereo not drawn) do in these assays?
ALOX12 inh: 2%; Nrf2 block: 26µM*; ERG-DNA inh: -4%; LDHA inh: -5; Nrf2 ARE act: 0%; A549 viability: -5%

What do the screens show for `Cc1nc(-c2ccc(NS(C)(=O)=O)cc2)cs1`?
ALOX12 inh: 0%; ERG-DNA inh: 7%; LDHA inh: -4; Nrf2 ARE act: 4%; A549 viability: 8%

What do the screens show for `O=C(NC1CCCC1)N[C@@H]1C[C@H](Cn2cc(C3CC3)nn2)[C@@H](O)[C@H]1O`?
ALOX12 inh: 22µM*

What do the screens show for `Cc1cc2cc(CNC(=S)Nc3ccc(OC(F)(F)F)cc3)ccc2[nH]1`?
ALOX12 inh: 32µM*; Nrf2 block: inconclusive; ERG-DNA inh: -10%; LDHA inh: -5; Nrf2 ARE act: 0%; A549 viability: -6%

How did Oc1cccnc1SCc1ccccc1 do in these assays?
ALOX12 inh: 6.3µM*; Nrf2 block: 7%; ERG-DNA inh: 8%; LDHA inh: 5; Nrf2 ARE act: 8%; A549 viability: -4%

What do the screens show for `C=CCNc1ncnc2c1[nH]c1ccc(Cl)cc12`?
ALOX12 inh: -5%; Nrf2 block: 8.2µM*; ERG-DNA inh: 6%; LDHA inh: -12; Nrf2 ARE act: 18%; A549 viability: inconclusive

Results for N=C1/C(=C\c2coc3ccccc3c2=O)C(=O)N=C2SC=CN12 ?
ALOX12 inh: 20µM*; Nrf2 block: 0%; ERG-DNA inh: 21%; LDHA inh: 4; Nrf2 ARE act: 18µM*; A549 viability: -2%

What do the screens show for `Cc1csc(SCC(=O)Nc2ccc(C(N)=O)cc2)n1`?
ALOX12 inh: -20%; LDHA inh: -1

Results for O=C(CSc1ncccn1)N1CCN(C(=O)CSc2ncccn2)CC1 ?
ALOX12 inh: 18%; Nrf2 block: 12%; ERG-DNA inh: 5%; LDHA inh: -9; Nrf2 ARE act: 0%; A549 viability: 0%

Results for COc1ccc(CS(=O)(=O)/C(Cl)=C(/Cl)C(=O)Nc2ccc(OC)nc2)cc1 ?
Nrf2 block: 16µM*; ERG-DNA inh: 13%; LDHA inh: -4; Nrf2 ARE act: inconclusive; A549 viability: 21µM*

What do the screens show for `C=C1C(=O)OC2C1CCC(C)=C1C(=O)C3OC3(C)C12` (stereo not drawn)?
ALOX12 inh: 6%; Nrf2 block: 16µM*; ERG-DNA inh: 5%; LDHA inh: 0; Nrf2 ARE act: -3%; A549 viability: inconclusive

What do the screens show for `O=C(Cn1c(=O)n(Cc2nc(-c3ccccc3)no2)c(=O)c2ccccc21)Nc1cccc(Cl)c1`?
ALOX12 inh: -3%; Nrf2 block: -14%; ERG-DNA inh: 1%; LDHA inh: -2; Nrf2 ARE act: -1%; A549 viability: -11%

Results for CC(C)(C)c1csc(NC(=O)c2ccncc2)n1 ?
ALOX12 inh: -28%; Nrf2 block: 16µM*; ERG-DNA inh: -1%; LDHA inh: -3; Nrf2 ARE act: 3%; A549 viability: -17%

How did O=C(NCC(c1ccccc1)N1CCOCC1)c1cc(-c2cccs2)on1 (stereo not drawn) do in these assays?
ALOX12 inh: -6%; LDHA inh: -32*

Results for COc1ccccc1N1CCN(Cc2nc(-c3ccc(F)cc3)oc2C)CC1 ?
ALOX12 inh: -4%; Nrf2 block: inconclusive; ERG-DNA inh: 15%; LDHA inh: 0; Nrf2 ARE act: 4%; A549 viability: -12%

What do the screens show for `CNC(=O)CSc1cc(C)c2cc(C)cc(C)c2n1`?
ALOX12 inh: 2%; LDHA inh: 3

How did CC1(C)C2CC=C(/C=N/NC(N)=O)C1C2 (stereo not drawn) do in these assays?
ALOX12 inh: -6%; LDHA inh: -3

What do the screens show for `Brc1ccc2ncnc(Nc3ccc(N4CCOCC4)cc3)c2c1`?
ALOX12 inh: -16%; Nrf2 block: 12µM*; LDHA inh: 5; Nrf2 ARE act: 2%; A549 viability: -18%
